PubChem BioAssay (NCATS)
A number with no mark means an inactive call. The call rests on the fitted dose curve; in most records, active means well fitted inhibition curve with a large enough effect; inconclusive means small, poorly fitted or top-dose-only effect; inactive means no such curve, though single readings can be large or run the other way. Results filed as inconclusive are left out. Residues, ends and D or L forms follow the SMILES beside them. *: point of attachment. Cbz = O=C(OCc1ccccc1)*

target: Single-stranded DNA cytosine deaminase (Homo sapiens) (UniProt Q9GZX7); experiment: Validation qHTS assay for inhibitors of Activation Induced Cytidine Deaminase (AID): AID signal (AID 1347429); conditions: Recombinant AID, FRET ssDNA deamination with UDG, fluorescence; series mostly up to 115 µM; activity change, negative = inhibition: at the top concentration; further: on the % scale 0 is the no-effect control and ±100 the full control effect
Summary of the method: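 Compounds (up to 114 uM final) are tested against AID plus UDG using DJC20/DJC23 FRET substrate. Reactions incubate 4 hr at room temperature, receive NaOH for 30 min, and are read at Ex 540/Em 590 nm.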

Chain of Single-stranded DNA cytosine deaminase (Homo sapiens) (Q9GZX7 whole entry, looked up): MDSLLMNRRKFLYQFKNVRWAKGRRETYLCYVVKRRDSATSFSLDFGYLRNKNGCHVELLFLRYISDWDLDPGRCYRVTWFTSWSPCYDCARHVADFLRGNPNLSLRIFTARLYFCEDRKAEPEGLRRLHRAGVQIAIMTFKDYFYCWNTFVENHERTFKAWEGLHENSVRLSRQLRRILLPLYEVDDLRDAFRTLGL

SMILES | activity change, negative = inhibition
Cc1ccc2c(c1)C(N1CCN(C)CC1)=Nc1cccnc1N2 | 14.1%
NS(=O)(=O)c1cccc2c1c([N+](=O)[O-])cc1nc(O)c(O)nc12 | 74.9%
CC(/C=C/c1cccc(Oc2ccc(F)cc2)c1)N(O)C(N)=O (centres undefined) | 9.5%
NC(C(=O)N[C@@H]1C(=O)N2C(C(=O)O)=C(Cl)CS[C@H]12)c1ccccc1 (some centres undefined) | 57.2%
O=C1C2C=CC=CC2=NC(=S)N1CCN1CCC(=C(c2ccc(F)cc2)c2ccc(F)cc2)CC1 (centres undefined) | 4.28%
CCCCCCC(=O)OC1CC(C)(C)NC(C)(C)C1 | 15.5%
CC(=O)NCCc1c[nH]c2ccc(O)cc12 | 43.2%
COC(=O)[C@H](NC(=O)c1cc(-c2ccccc2)nc2ccccc12)c1ccccc1 | 13.8%
Oc1cc(O)c2c(c1)O[C@H](c1ccc(O)c(O)c1)[C@@H](O)C2 | 8.26%
O=C(O)c1cc2cc(F)ccc2[nH]1 | 5.82%
NC1CCN(O)C1=O (centres undefined) | 13.5%
C=C(C)C1CC=C(C(=O)O)CC1 (centres undefined) | 7.89%
Cn1cc(C(F)(F)F)nc1-c1ccc(OCC(O)CNCCOc2ccc(O)c(C(N)=O)c2)cc1 (centres undefined) | 16.9%
COc1ccc(CCn2nnnc2C2(c3ccc(C)cc3)CC2)cc1 | 6.55%
CC(C)[C@H](NC(=O)OCc1ccccc1)C(=O)N[C@H](C=O)Cc1ccccc1 (Cbz-Val-Phe-aldehyde) | 20.1%
O=c1ccc2c(OCCCCc3ccccc3)c3ccoc3cc2o1 | 11%
OCC1NCC(O)C(O)C1O (centres undefined) | 18.2%
N[C@@H](CCCC(=O)O)C(=O)O | 9.27%
NC(N)=NC(N)=Nc1ccccc1 | 23.9%

SMILES | activity change, negative = inhibition
CC1=C(/C=C/C(C)=C/C=C/C(C)=C\C(=O)O)C(C)(C)CCC1 | 21.3%
NC1C=CC=C(C(=O)O)C1 (centres undefined) | 13.2%
N[C@@H](CS(=O)O)C(=O)O | 14.1%
Cc1nc(N=Nc2ccc(S(=O)(=O)O)cc2S(=O)(=O)O)c(COP(=O)(O)O)c(C=O)c1O | 16.2%
COc1cccc(OC)c1OCCNCC1CSc2ccccc2O1 (centres undefined) | 4.74%
C[C@H]1CC2C3CCC4=CC(=O)C=C[C@]4(C)[C@@]3(Cl)[C@@H](O)C[C@]2(C)[C@@]1(O)C(=O)CO (some centres undefined) | 1.75%
O=C(O)c1ccccc1Nc1ccccc1 | 10.6%
O=C(O)CCC(=O)N1CCCC1C(=O)O (centres undefined) | 3.64%
COc1cc(CNC(=O)CCCCCCC(C)C)ccc1O | 5.77%
O=C(O)Cc1ccc(O)c(O)c1 | 11.5%
Nn1nnc2ccccc21 | 16%
COc1cc(/C=C(\C#N)C(=O)c2ccc(O)c(O)c2)cc(I)c1O | -12.8%
O=C(O)Cc1c[nH]c2ccc(O)cc12 | 31.1%
CCCC(=O)NCCc1c2n(c3ccc(OC)cc13)CCCc1ccccc1-2 | -2.34%
Oc1ccc(Cn2cc[nH]c2=S)cc1 | 18.3%
CCCc1c(OCCCOc2ccc(OCC(=O)O)cc2)ccc(C(C)=O)c1O | -3.03%
NCCC1CCCC(CCN)N1 (centres undefined) | 321%
c1ccc2nc(C3=NCCN3)ccc2c1 | 38.2%
N#CC(C#N)=C(N)/C(C#N)=C/c1ccc(O)cc1 | 105%

tested on: not listed separately; experiment: Primary qHTS for inhibitors of La Crosse Virus (LACV) - induced cell death in SH-SY5Y cells (AID 1508616); conditions: SH-SY5Y LACV cytopathicity rescue, ATP luminescence, 6 d; series mostly up to 9.63 µM; activity change: at the top concentration;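 further: top concentration of the series differs between compounds; 0% = infected DMSO wells and 100% = uninfected DMSO wells; higher means more rescue of cells from virus-induced death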
Summary of the method: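 Screening measures cell viability in LACV-infected SH-SY5Y cultures. Compound was added before virus (0.01 MOI), and ATP was detected by luminescence 6 days later.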

SMILES | activity change
Cc1ccc2c(c1)C(N1CCN(C)CC1)=Nc1cccnc1N2 | -24%
NS(=O)(=O)c1cccc2c1c([N+](=O)[O-])cc1nc(O)c(O)nc12 | -20.7%
CC(/C=C/c1cccc(Oc2ccc(F)cc2)c1)N(O)C(N)=O (centres undefined) | 32.1%
NC(C(=O)N[C@@H]1C(=O)N2C(C(=O)O)=C(Cl)CS[C@H]12)c1ccccc1 (some centres undefined) | 8.99%
O=C1C2C=CC=CC2=NC(=S)N1CCN1CCC(=C(c2ccc(F)cc2)c2ccc(F)cc2)CC1 (centres undefined) | 10.8%
CCCCCCC(=O)OC1CC(C)(C)NC(C)(C)C1 | -4.48%
COC(=O)[C@H](NC(=O)c1cc(-c2ccccc2)nc2ccccc12)c1ccccc1 | 26.9%
Oc1cc(O)c2c(c1)O[C@H](c1ccc(O)c(O)c1)[C@@H](O)C2 | -9.93%
O=C(O)c1cc2cc(F)ccc2[nH]1 | -26.7%
NC1CCN(O)C1=O (centres undefined) | 18.6%
C=C(C)C1CC=C(C(=O)O)CC1 (centres undefined) | 16.3%
Cn1cc(C(F)(F)F)nc1-c1ccc(OCC(O)CNCCOc2ccc(O)c(C(N)=O)c2)cc1 (centres undefined) | -0.981%
COc1ccc(CCn2nnnc2C2(c3ccc(C)cc3)CC2)cc1 | 6.93%
CC(C)[C@H](NC(=O)OCc1ccccc1)C(=O)N[C@H](C=O)Cc1ccccc1 (Cbz-Val-Phe-aldehyde) | -7.02%
O=c1ccc2c(OCCCCc3ccccc3)c3ccoc3cc2o1 | 13.4%
OCC1NCC(O)C(O)C1O (centres undefined) | -11.5%
N[C@@H](CCCC(=O)O)C(=O)O | 5.06%
NC(N)=NC(N)=Nc1ccccc1 | 17.3%

SMILES | activity change
CC1=C(/C=C/C(C)=C/C=C/C(C)=C\C(=O)O)C(C)(C)CCC1 | 36%
NC1C=CC=C(C(=O)O)C1 (centres undefined) | -5.99%
N[C@@H](CS(=O)O)C(=O)O | 3.57%
Cc1nc(N=Nc2ccc(S(=O)(=O)O)cc2S(=O)(=O)O)c(COP(=O)(O)O)c(C=O)c1O | 24.3%
COc1cccc(OC)c1OCCNCC1CSc2ccccc2O1 (centres undefined) | -11.7%
C[C@H]1CC2C3CCC4=CC(=O)C=C[C@]4(C)[C@@]3(Cl)[C@@H](O)C[C@]2(C)[C@@]1(O)C(=O)CO (some centres undefined) | 4.38%
O=C(O)c1ccccc1Nc1ccccc1 | 1.53%
O=C(O)CCC(=O)N1CCCC1C(=O)O (centres undefined) | 1.37%
COc1cc(CNC(=O)CCCCCCC(C)C)ccc1O | -12.3%
O=C(O)Cc1ccc(O)c(O)c1 | 0.226%
Nn1nnc2ccccc21 | -4.94%
COc1cc(/C=C(\C#N)C(=O)c2ccc(O)c(O)c2)cc(I)c1O | 59%
CCCC(=O)NCCc1c2n(c3ccc(OC)cc13)CCCc1ccccc1-2 | 55.1%
Oc1ccc(Cn2cc[nH]c2=S)cc1 | -8.49%
CCCc1c(OCCCOc2ccc(OCC(=O)O)cc2)ccc(C(C)=O)c1O | 10.5%
NCCC1CCCC(CCN)N1 (centres undefined) | -6.34%
c1ccc2nc(C3=NCCN3)ccc2c1 | 41.1%
N#CC(C#N)=C(N)/C(C#N)=C/c1ccc(O)cc1 | 15.2%
